Test results: PubChem BioAssay (NCI)
The panel holds about 83,000 compounds, 20% with a hit somewhere; the sample as a whole holds those more often.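 Treatment: one concentration, 48 hours, 96-well format. Scoring: percent growth, with anything below 10 considered active.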 Values without a mark were called inactive. Active and inactive are the calls of the source.

What was measured:
Test in all cases: NCI-60 one-dose screen, 48 h (100 = growth as untreated, 0 = no growth, -100 = all killed)
Settings in all cases: 10 µM unless noted
HCT-15 colon = tested on: HCT-15 colon
HT29 colon = tested on: HT29 colon
SNB-75 CNS = tested on: SNB-75 CNS
SNB-19 CNS = tested on: SNB-19 CNS
PC-3 prostate = tested on: PC-3 prostate
SK-MEL-5 melanoma = tested on: SK-MEL-5 melanoma
UACC-62 melanoma = tested on: UACC-62 melanoma
LOX IMVI melanoma = tested on: LOX IMVI melanoma
SK-MEL-28 melanoma = tested on: SK-MEL-28 melanoma
U251 CNS = tested on: U251 CNS

Structure (SMILES)	growth (HCT-15 colon)	growth (HT29 colon)	growth (SNB-75 CNS)	growth (SNB-19 CNS) [%]	growth (PC-3 prostate)	growth (SK-MEL-5 melanoma)	growth (UACC-62 melanoma)	growth (LOX IMVI melanoma)	growth (SK-MEL-28 melanoma)	growth (U251 CNS)
NCCNc1nc2ccccc2c2c(=O)c3cc(F)ccc3sc12	51.2%	14.4%	71.2%	78.1	80.2%	93.9%	102%	24.2%	107%	
c1cc(-c2nnc(SSc3ncnc4nc[nH]c34)o2)ccn1	37.3%	18.9%	56.8%	93.1	51%	72.1%	11.8%	9.77% (active)	76.2%	
COc1cc(CCC[P+](c2ccccc2)(c2ccccc2)c2ccccc2)c(OC)c(OC)c1OC	68.2%	112%	29.7%	78	75.6%	76%	31.1%	79.2%	74.4%	
COc1ccn2c(C(C)=O)cc(C(=O)c3ccc4c(c3)Sc3ccccc3N4)c2c1	15%	-0.653% (active)	21.1%	40.3	23.8%	-39.7% (active)	35.9%	19.7%	46.7%	
CCCCCCN(CCCCCC)c1ccc(/C=C2/SC(=O)NC2=O)c(C)c1	75.7%	79.6%	78.8%	96	69.8%	82.1%	73.1%	86.5%	93.8%	
O=C(CCN1C(=O)/C(=C/c2ccc(O)cc2)SC1=S)Nc1ccccc1	90.8%	118%	89.3%	91.4	90.5%	101%	81.6%	97.6%	97.3%	
COc1cccc(-c2nc(-c3ccc(NC(=O)c4ccccc4)cc3)[nH]c2-c2ccnc(Br)c2)c1	-0.905% (active)	10.2%	10.7%	33.6	17.6%	-79.6% (active)	16.4%	-55.8% (active)	37%	
CCOC(=O)c1[nH]c(C)c(C(=O)OCc2ccccc2C#N)c1C	60.8%	35.1%	0.16% (active)	97.1	80.3%	60.3%	73.6%	63.1%	87.1%	
CC1=NN(c2ccc(S(=O)(=O)O)cc2)C(=O)C1N=Nc1ccc(-c2ccc(N=Nc3ccc(OS(=O)(=O)c4ccc(C)cc4)cc3)c(S(=O)(=O)O)c2)cc1 (stereo not given)	82.8%	93.3%	78.8%	104	86.3%	104%	92%	69.4%	103%	
CCOC(=O)Cn1c(=O)c2c(c3ccccc3n2C)n2nnc(-c3ccccc3)c12	112%	100%	94.2%	104	103%	98.4%	102%	91.1%	107%	
O=C(/C=C/c1sc(Cl)nc1Cl)c1ccc(F)cc1	31.2%	84.5%	92.5%		88.5%	93.6%	93.3%	0.0946% (active)	97.2%	40.4%
CN1CCN(c2ccc(-c3cnc4c(-c5csc6ccccc56)cnn4c3)cc2)CC1	-4.7% (active)	-40.4% (active)	-54.4% (active)		-12.4% (active)	-100% (active)	-2.26% (active)	-91.2% (active)	-7.59% (active)	-87.3% (active)
CCCCn1c(=O)c(-c2cc(-c3ccc(Cl)cc3)nc(-c3ccc(Cl)cc3)c2)cc2cc(Cl)ccc21	97.8%	101%	95.4%		98.4%	107%	88.5%	99.9%	104%	105%
C=C1C(=O)O[C@H]2[C@H]1CC/C(COC(=O)C(C)c1ccc(CC(C)C)cc1)=C\CC[C@@]1(C)O[C@@H]21 (stereo not given in full)	-56.1% (active)	-54.1% (active)	56.6%		16.4%		6.52% (active)	-89.1% (active)	5.16% (active)	1.42% (active)
CCCCOc1ccc(/C=N/NC(N)=S)cc1	55.7%	61.5%	72.9%		81%	95.7%	75.5%	94.2%	96.5%	89.9%
COc1cc(C(=O)/C=C/c2c(Cl)nc3sccn23)cc(OC)c1OC	59.4%	67.5%	70.9%		70.5%		78.7%	63.8%		77.4%
O=C(O)C(c1ccccc1)N1C(=O)CSC1=S (stereo not given)	103%	106%	72.8%		101%	102%	97.7%	97.2%	99.5%	
CC(C)C(=O)Nc1ccc(-c2nc(-c3cccc(OCCN4CCOCC4)c3)c(-c3ccnc(Br)c3)[nH]2)cc1	20.1%	16.9%	-4.1% (active)		40.7%	45.8%	33.5%	27.7%	43.9%	25%
COc1ccc(C(Cc2ccccc2)NCCN2CCOCC2)cc1 (stereo not given)	99.8%	87.7%	97.4%		93.8%	108%	100%	91.4%	103%	108%
COc1cc(C2CC(c3ccc(SC)cc3)=NN2C(C)=O)cc(OC)c1OC (stereo not given)	47.5%	21.9%	11.9%		58.3%	70.2%	57.9%	62.3%	75.3%	62.7%
CCCCC[C@H](O)C/C=C1/C(=O)C=C[C@@H]1C/C=C\CCCC(=O)O	69.5%	59.8%	79.1%		78.4%	82.8%	60.9%	6.2% (active)	66.4%	43.8%
COc1ccc(-c2conc2-c2ccccc2)cc1	17.9%	53.1%	-12.4% (active)		20%	22.4%	17.8%	38.8%	55.3%	20.9%
COC1=C(C)C(=O)c2c(c(CCCl)c3n2CCC3OC(C)=O)C1=O (stereo not given)	1.95% (active)	-15.6% (active)	-44.6% (active)		-10.6% (active)	-66.7% (active)	-71% (active)	-34.8% (active)	-32% (active)	-9.94% (active)
COc1ccc(C(=O)C(C)C)c2ccccc12	99.6%	106%	115%		93.4%	109%	106%	96.4%	126%	110%

Structure (SMILES)	growth (HCT-15 colon)	growth (HT29 colon)	growth (SNB-75 CNS)	growth (SNB-19 CNS) [%]	growth (PC-3 prostate)	growth (SK-MEL-5 melanoma)	growth (UACC-62 melanoma)	growth (LOX IMVI melanoma)	growth (SK-MEL-28 melanoma)	growth (U251 CNS)
COc1ccc(C2CC(c3ccc(Nc4nc(Nc5ccc(F)cc5)nc(Nc5ccc(Cl)cc5)n4)cc3)=NN2C(C)=O)cc1 (stereo not given)	93.6%	108%	85.5%		85.2%	92%	90.6%	105%	114%	
NC(=O)C1(Nc2ccc(Br)cc2)CCCC1	107%	102%	93.2%		94.3%	103%	96.4%	103%	106%	97.5%
CCCCCCNC(=O)Oc1ccc(/C(=C(\C)c2ccc(Cl)cc2)c2ccc(OCCN(CC)CC)cc2)cc1	1.93% (active)	-14.2% (active)	77.2%		56.7%	51.9%	73.3%	44.2%	66%	41.7%
Fc1cc(-c2nnc3sc(-c4ccc(Cl)cc4Cl)nn23)c(Cl)cc1Cl	90.7%	72.1%	49.1%		94.4%	67.4%	92.3%	96.2%	69.3%	75.5%
O=c1ccc(N=Nc2ccccc2)ccc1Cl	2.07% (active)	27.5%	74.5%		56.2%	55.5%	55.7%	-77.1% (active)	92.5%	54.4%
O=C1NC(=O)C(c2ccccc2)(c2ccccc2)N1Cc1cn(-c2c3ccccc3nc3ccccc23)nn1	59.9%	85.3%	85.1%		78%	82.2%	72.4%	78.2%	103%	91.2%
Cc1cc(C)c(-c2c(N)cc(Br)cc2Br)c(N)c1	46.5%	48.7%	22.9%		63.3%	29.3%	58%	32.8%		37.4%
CCOc1c(B(O)O)cccc1-c1nc2ccc3[nH]ncc3c2c2c1CCCC2	48.4%	78.7%	-38.5% (active)		68.3%		88.1%	37%	96.5%	75.4%
CCS(=O)(=O)c1ncnc2nc[nH]c12	101%	93.2%	90.9%		76.4%	98.7%	94.1%	101%	107%	95.6%
CC(=O)N1N=C(c2ccc(Nc3nc(Nc4ccc(F)cc4)nc(Nc4ccc(Cl)cc4)n3)cc2)CC1c1ccc(Cl)cc1 (stereo not given)	93.4%	106%	70.1%		68.8%	105%	99%	89.8%	121%	94.7%
CCOc1cccc(NC2=C(Br)C(=O)C(C)=C(C)C2=O)c1	98.6%	107%	56.3%		73.8%	89%	81.5%	26%	104%	97.3%
COC(=O)C(Cc1ccccc1)NC(=O)NC(=O)NC(=O)CI (stereo not given)	12%	50.1%	98.9%		87.6%	89.7%	6.21% (active)	-78.8% (active)	51.8%	101%
COc1cc(/C=C/C(=O)/C=C/c2cc(OC)c3c(c2OC)OCO3)c(OC)c2c1OCO2	31.9%	68.5%	33.4%		41%	45.1%	25.5%	32.9%	55.6%	
NS(=O)(=O)c1ccc(-n2nc(-c3ccc(Cl)cc3)c3ccccc3c2=O)cc1	94.5%	97.1%	79.2%		75.3%	90.3%	89.2%	83.6%	117%	103%
COc1cc(CNS(=O)(=O)c2ccc(C)cc2)ccc1OCc1cn(-c2ccccc2)nn1	88.2%	103%	91.9%		86.7%	80.1%	75.2%	94.1%	101%	89.1%
CC(=O)CC(c1cccs1)c1c(-c2ccccc2)[nH]c2ccccc12 (stereo not given)	80.7%	98.2%	40.7%		77.3%	95.3%	77.9%	81.7%	102%	93.8%
CC1(C)C2CC1C1(/C=N/NC(N)=S)C(C2)C(C#N)(C#N)C1(C#N)C#N (stereo not given)	27.5%	60.6%	101%		70.7%	85.6%	78.8%	50.1%	88.7%	82.1%
Cc1ccc(C(=O)NCCNc2nccc(-c3c(-c4cccc(F)c4)nc4sccn34)n2)cc1	38.9%	35.9%	-1.5% (active)		56.2%	37.6%	23.7%	39.4%	65%	62%
COc1ccc(/C=C(/C#N)n2nnc3cccc(F)c32)cc1	13.2%	1.29% (active)	-43.5% (active)		27.1%	-7.21% (active)	17.9%	5.5% (active)	48.1%	14.3%
CN1C(=O)CNC(=O)[C@H](NC(=O)c2nc3ccccc3cc2O)CSSC[C@H]1C(=O)NCCc1nc2ccccc2cc1O	99.7%	17.6%	129%		55.7%		34.9%	-11.5% (active)	62.8%	71.4%
CCCCCCCCCCCCCCCCCC1OCC(COC(=O)O[C@]2(CC)C(=O)OCc3c2cc2n(c3=O)Cc3cc4ccccc4nc3-2)O1 (stereo not given in full)	83.5%	79.6%	79.6%		77.8%	84.6%	31.6%	59.7%	111%	
C=C1C(=O)O[C@H]2[C@H]1CC/C(COC(=O)NCCOCCOCC(=O)Nc1ccc(OC)c(C(N)=O)c1O)=C\CC[C@@]1(C)O[C@@H]21	85.4%	37.2%	80.1%		51.4%		44.4%	57.2%	47.1%	70.5%
COc1cc2cc(Oc3ccc(NC(=O)Nc4ccc(F)c(C(F)(F)F)c4)cc3)c(C)nc2cc1OCCN1CCOCC1	13.6%	8.41% (active)	51.6%		5.95% (active)	-37.6% (active)	33.9%	12.8%	43.1%	13.6%
COc1ccc(/C=N/Nc2cc(=O)[nH]c3ccc(C)cc23)cc1	87.9%	94.7%	108%		79.1%		89.4%	91.5%	101%	97.1%
